According to PubChem BioAssay (NCI):
About 79,000 compounds went through this panel and 15% of them were active in at least one assay; those are over-represented in the sample as a whole. The source made the active and inactive calls. Rule as the data show it: active = growth inhibition above about 70%; inactive = the rest.

Tests used:
[1] = NCI Yeast Anticancer Drug Screen. Data for the rad52 strain (AID 147);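 also: 0% = growth of vehicle-treated control cultures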; settings: S. cerevisiae rad52 mutant growth inhibition, hits give high values
Procedure, shortened: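 Yeast strain carrying a DNA damage repair alteration was exposed to test compounds. Growth inhibition was measured relative to vehicle-treated controls.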

[2] = NCI Yeast Anticancer Drug Screen. Data for the wt1 strain (AID 149);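 also: 0% = growth of vehicle-treated wt1 cultures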; settings: S. cerevisiae wt1 strain (SPY 50644) growth inhibition, hits give high values
Procedure, shortened: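 wt1 yeast, compound-treated; % growth inhibition vs vehicle control.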

[3] = NCI Yeast Anticancer Drug Screen. Data for the rad50EPP+ strain (AID 151);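 also: 0% = growth of vehicle-treated control cultures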; settings: S. cerevisiae rad50 mutant strain, hits give high values
Procedure, shortened: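 Yeast strain carrying rad50 alteration (rad50EPP+) exposed to compounds; growth inhibition measured relative to vehicle-treated controls.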

[4] = NCI Yeast Anticancer Drug Screen. Data for the rad50 strain (AID 155);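 also: 0% = growth of vehicle-only cultures of the same strain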; settings: S. cerevisiae rad50 strain growth inhibition, hits give high values
Procedure, shortened: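 Genetically altered yeast (DNA repair pathway); compound treatment; growth inhibition vs vehicle ctrl.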

[5] = NCI Yeast Anticancer Drug Screen. Data for the mec2-1 strain (AID 157); settings: S. cerevisiae mec2-1 strain, hits give high values
Procedure, shortened: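 mec2-1 yeast strain, carrying an alteration in DNA damage repair or cell cycle control, was exposed to compounds; growth inhibition was measured relative to vehicle-treated controls.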

[6] = NCI Yeast Anticancer Drug Screen. Data for the rad14 strain (AID 159);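 also: 0% = growth of vehicle-treated control cultures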; settings: S. cerevisiae rad14 strain growth inhibition, hits give high values
Procedure, shortened: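 Test compounds were applied to a repair-deficient yeast strain. Its growth was then compared with that of cultures given vehicle alone, and inhibition was expressed relative to those controls.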

[7] = NCI Yeast Anticancer Drug Screen. Data for the sgs1 mgt1 strain (AID 161);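 also: 0% = growth of cultures given vehicle only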; settings: S. cerevisiae sgs1 mgt1 strain, hits give high values
Procedure, shortened: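 Compounds are added to genetically altered yeast, and growth is compared with cultures given vehicle alone to give percent inhibition.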

[8] = NCI Yeast Anticancer Drug Screen. Data for the CLN2oe strain (AID 163);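 also: 0% = growth of vehicle-only control cultures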; settings: S. cerevisiae CLN2oe strain, hits give high values
Procedure, shortened: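 Yeast cells carrying a defined cell-cycle control alteration were exposed to test compounds. Growth inhibition was scored against vehicle-treated control cultures.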

[9] = NCI Yeast Anticancer Drug Screen. Data for the cln2 rad14 strain (AID 165);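 also: 0% = growth equal to vehicle treated cultures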; settings: S. cerevisiae cln2 rad14 strain, hits give high values
Procedure, shortened: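 Yeast carrying cln2 and rad14 alterations (cell cycle control and DNA damage repair) were exposed to compounds. Growth inhibition was measured against vehicle-treated controls.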

[10] = NCI Yeast Anticancer Drug Screen. Data for the bub3 strain (AID 167); settings: S. cerevisiae bub3 mutant strain, hits give high values
Procedure, shortened: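 Yeast carrying a defined mutation is treated with each compound, and growth is compared with that of vehicle-exposed cells to give inhibition.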

[11] = NCI Yeast Anticancer Drug Screen. Data for the wt2 strain (AID 169);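 also: 0% = growth of vehicle-treated yeast cultures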; settings: S. cerevisiae wt2 strain growth inhibition, hits give high values
Procedure, shortened: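 Yeast cells were exposed to test compounds, and growth inhibition was measured relative to vehicle-treated controls.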

[12] = NCI Yeast Anticancer Drug Screen. Data for the mlh1 strain (AID 171);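 also: 0% = growth of vehicle-treated control cultures of the same strain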; settings: S. cerevisiae mlh1 strain growth inhibition, hits give high values
Procedure, shortened: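 Yeast carrying a defined genetic alteration in DNA damage repair or cell cycle control were exposed to test compounds. Growth inhibition was measured relative to vehicle-treated controls.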

[13] = NCI Yeast Anticancer Drug Screen. Data for the sgs1 strain (AID 173);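 also: 0% = growth of vehicle-only control cultures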; settings: S. cerevisiae sgs1 mutant, hits give high values
Procedure, shortened: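 Yeast mutant strains carrying defined defects in DNA damage repair or cell cycle control were exposed to test compounds. Growth inhibition was scored against vehicle-treated controls.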

[14] = NCI Yeast Anticancer Drug Screen. Data for the mlh1 rad18 strain (AID 175); settings: S. cerevisiae mlh1 rad18 strain growth inhibition, hits give high values
Procedure, shortened: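 Growth inhibition of the yeast strain was measured after compound exposure and expressed relative to vehicle-treated controls. The strain carries defined defects in DNA damage repair.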

[15] = NCI Yeast Anticancer Drug Screen. Data for the rad18 strain (AID 177); settings: S. cerevisiae rad18 mutant growth inhibition, hits give high values
Procedure, shortened: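 Yeast carrying a defined DNA damage repair alteration were exposed to compounds. Growth inhibition was expressed relative to vehicle-treated controls.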

[16] = NCI Yeast Anticancer Drug Screen. Data for the mgt1 strain (AID 153); settings: S. cerevisiae mgt1 mutant growth inhibition, hits give high values
Procedure, shortened: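 Yeast mgt1 strain (DNA repair/cell-cycle alteration panel) exposed to compounds; growth inhibition measured relative to vehicle-treated controls.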

[17] = at 5.0 µM (retest, dose inferred, filed as 0.5)
[18] = at 50.0 µM (retest, dose inferred, filed as 5.0)

Measured: growth inhibition

CC(=O)O/C(=C1\C[C@H]2[C@@H]3CC=C4C[C@@H](OC(C)=O)CC[C@]4(C)[C@H]3CC[C@]2(C)C1=O)C(F)(F)F
active: [4]; at 50.0 µM 76.1% | [5]; at 50.0 µM 80.5% | [7]; at 50.0 µM 77.8% | [9]; at 50.0 µM 94%
inactive: [1]; at 1.2 µM -2% | [1]; at 3.7 µM -1% | [1]; at 11.0 µM -5% | [1]; at 33.0 µM -3% | [1]; at 100.0 µM 0% | [2]; at 1.2 µM -1% | [2]; at 3.7 µM 1% | [2]; at 11.0 µM 2% | [2]; at 33.0 µM 0% | [2]; at 100.0 µM 4% | [3]; at 1.2 µM 1% | [3]; at 3.7 µM 6% | [3]; at 11.0 µM 5% | [3]; at 33.0 µM 3% | [3]; at 100.0 µM 1% | [4]; at 1.2 µM 3% | [4]; at 3.7 µM -1% | [4]; [17] 18% | [4]; at 11.0 µM 7% | [4]; at 33.0 µM 2% | [4]; [18] 18% | [4]; at 100.0 µM 0% | [5]; at 1.2 µM 2% | [5]; at 3.7 µM 4% | [5]; [17] 19% | [5]; at 11.0 µM 4% | [5]; at 33.0 µM 5% | [5]; [18] 3% | [5]; at 100.0 µM 14% | [6]; at 1.2 µM 1% | [6]; at 3.7 µM -4% | [6]; at 11.0 µM 0% | [6]; at 33.0 µM -7% | [6]; at 100.0 µM 22% | [7]; [17] 2% | [7]; [18] 18% | [8]; at 1.2 µM -140% | [8]; at 3.7 µM 4% | [8]; at 11.0 µM 2% | [8]; at 33.0 µM 1% | [8]; at 100.0 µM 6% | [9]; [17] 37% | [9]; [18] -1% | [10]; at 1.2 µM -1% | [10]; at 3.7 µM 1% | [10]; [17] -10% | [10]; at 11.0 µM 10% | [10]; at 33.0 µM 3% | [10]; [18] 13% | [10]; at 50.0 µM 61.7% | [10]; at 100.0 µM 6% | [11]; at 1.2 µM -1% | [11]; at 3.7 µM 0% | [11]; at 11.0 µM -2% | [11]; at 33.0 µM -1% | [11]; at 100.0 µM 2% | [12]; at 1.2 µM 4% | [12]; at 3.7 µM 4% | [12]; at 11.0 µM 3% | [12]; at 33.0 µM -20% | [12]; at 100.0 µM 11% | [13]; at 1.2 µM 2% | [13]; at 3.7 µM 3% | [13]; at 11.0 µM 4% | [13]; at 33.0 µM 3% | [13]; at 100.0 µM 2% | [14]; [17] 9% | [14]; [18] 9% | [14]; at 50.0 µM 63.5% | [15]; at 1.2 µM -4% | [15]; at 3.7 µM -3% | [15]; at 11.0 µM 3% | [15]; at 33.0 µM -3% | [15]; at 100.0 µM -6%

Br[Se]c1ccccn1
active: [1]; at 11.0 µM 97% | [1]; at 33.0 µM 99% | [1]; at 100.0 µM 98% | [2]; at 33.0 µM 99% | [2]; at 100.0 µM 99% | [16]; at 11.0 µM 79% | [16]; at 33.0 µM 99% | [16]; at 100.0 µM 99% | [4]; at 3.7 µM 91% | [4]; at 11.0 µM 97% | [4]; at 33.0 µM 98% | [4]; [18] 99% | [4]; at 50.0 µM 99.5% | [4]; at 100.0 µM 98% | [5]; at 11.0 µM 89% | [5]; at 33.0 µM 99% | [5]; [18] 100% | [5]; at 50.0 µM 99.8% | [5]; at 100.0 µM 99% | [6]; at 11.0 µM 99% | [6]; at 33.0 µM 99% | [6]; at 100.0 µM 99% | [7]; [18] 99% | [7]; at 50.0 µM 99.6% | [8]; at 33.0 µM 99% | [8]; at 100.0 µM 99% | [9]; [18] 99% | [9]; at 50.0 µM 98.3% | [10]; [17] 75% | [10]; at 11.0 µM 93% | [10]; at 33.0 µM 98% | [10]; [18] 100% | [10]; at 50.0 µM 99.7% | [10]; at 100.0 µM 98% | [12]; at 11.0 µM 84% | [12]; at 33.0 µM 99% | [12]; at 100.0 µM 99% | [13]; at 11.0 µM 83% | [13]; at 33.0 µM 99% | [13]; at 100.0 µM 99% | [14]; [18] 99% | [14]; at 50.0 µM 99.7% | [15]; at 11.0 µM 96% | [15]; at 33.0 µM 98% | [15]; at 100.0 µM 98%
inactive: [1]; at 1.2 µM 2% | [1]; at 3.7 µM 53% | [2]; at 1.2 µM 2% | [2]; at 3.7 µM 10% | [2]; at 11.0 µM 58% | [16]; at 1.2 µM -3% | [16]; at 3.7 µM 12% | [4]; at 1.2 µM 5% | [4]; [17] 44% | [5]; at 1.2 µM 0% | [5]; at 3.7 µM 34% | [5]; [17] 29% | [6]; at 1.2 µM 5% | [6]; at 3.7 µM 36% | [7]; [17] -5% | [8]; at 1.2 µM -11% | [8]; at 3.7 µM 11% | [8]; at 11.0 µM 62% | [9]; [17] 9% | [10]; at 1.2 µM -2% | [10]; at 3.7 µM 20% | [12]; at 1.2 µM -1% | [12]; at 3.7 µM 22% | [13]; at 1.2 µM 0% | [13]; at 3.7 µM 23% | [14]; [17] 31% | [15]; at 1.2 µM 1% | [15]; at 3.7 µM 65%
